# Screening data deposited in PubChem BioAssay by Fisher Drug Discovery Resource Center.
# A selection: hits, their analogues and other compounds. The true share with any hit is near 0.24%.
# mcGAS lum: inhibitors of mouse cGAS; AID 1259399; recombinant cGAS, Kinase-Glo ATP depletion luminescence; 160,000 compounds, 0.15% hits; Q8C6L5; inhibition, % at 12.5 µM
# hcGAS lum: inhibitors of human cGAS; recombinant h-cGAS, ATP depletion, Kinase-Glo luminescence; Q8N884; 290,000 compounds, 0.081% hits; AID 1259398; inhibition, % at 12.5 µM
# Target sequence (Q8N884 whole entry, looked up): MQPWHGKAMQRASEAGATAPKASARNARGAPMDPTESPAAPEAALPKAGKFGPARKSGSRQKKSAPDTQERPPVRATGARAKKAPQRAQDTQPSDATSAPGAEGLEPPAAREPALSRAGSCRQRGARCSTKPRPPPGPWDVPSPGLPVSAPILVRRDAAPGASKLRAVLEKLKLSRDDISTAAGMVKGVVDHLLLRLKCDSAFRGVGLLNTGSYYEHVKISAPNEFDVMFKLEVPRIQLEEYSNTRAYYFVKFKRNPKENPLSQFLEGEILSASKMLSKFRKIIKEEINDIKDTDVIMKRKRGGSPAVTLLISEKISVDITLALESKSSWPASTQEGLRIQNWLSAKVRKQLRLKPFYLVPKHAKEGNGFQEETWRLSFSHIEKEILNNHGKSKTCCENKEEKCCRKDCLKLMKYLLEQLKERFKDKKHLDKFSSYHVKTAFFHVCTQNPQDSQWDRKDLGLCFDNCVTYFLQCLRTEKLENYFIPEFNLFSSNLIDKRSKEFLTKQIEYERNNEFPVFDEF
# NPYLR7 agonist: activates Aedes aegypti NPYLR7 receptor; HEK293T NPYLR7/Galpha15, GCaMP6s calcium fluorescence; activation, % at 10 µM; 270,000 compounds, 0.15% hits; in the data active = activation above about 40%
# A number is an active result; i = inactive; nt = no result shown; ! = a repeat was not active. Cut-off read from the data, not from the text of the source, unless noted: active = inhibition above about 40%; inactive = the rest.
SMILES,mcGAS lum,hcGAS lum,NPYLR7 agonist
O=C(O)C=C1C(=O)Nc2ccccc21,i,i,i
Cc1cc(C)nc(SCc2cc(=O)c(OC(=O)c3ccccc3Cl)co2)n1,i,i,i
COc1ccc(-c2coc3cc(O)ccc3c2=O)c(OC)c1O,i,i,i
O=c1oc2c(CN3CCN(CCO)CC3)c(O)ccc2cc1-c1ccccc1,i,i,i
O=C(NCc1ccccn1)c1cc2c(ccc3ccccc32)oc1=O,nt,i,i
COc1cccc(COC(CN2CCN(C(=O)c3sc4ccccc4c3Cl)CC2)c2ccc(Cl)cc2)c1 (centres undefined),i,i,nt
COc1ccc(OC)c(-c2cccc(-c3cccc(NC(=O)c4oc5ccccc5c4C)c3)n2)c1,i,i,i
C(/C=C/CC=Nc1ccccc1)=Nc1ccccc1,i,i,66.1
O=c1nc2sc3[nH]c(=O)sc3cc-2s1,46.3,i,244.2
CCOc1ccc2nc(N=C(NC(=O)CC)NC(=O)CC)nc(C)c2c1,i,i,i
CN(C)c1cc(CNC(=O)Nc2ccc(C#N)cc2)ccn1,nt,i,i
O=C(CSc1cn(CC(=O)N2CCCCCC2)c2ccccc12)NC1CCCC1,i,i,42.3
O=C1c2ccccc2-c2nn(CN3CCN(c4ccccc4)CC3)c3cccc1c23,i,i,87.7
Cc1nc2sccn2c1C=C(C#N)c1nc2ccccc2s1,nt,i,i
CCC(C)N(Cc1csc(COc2ccccc2OC)n1)C(=O)c1cccc(C)c1 (centres undefined),i,i,i
O=C(Nc1ccc(N2CCCCC2)c(C(=O)NCCc2ccccc2)c1)c1ccc(Cl)c(Cl)c1,i,i,i
Cc1cc(CO)c(OCCOCCOc2c(CO)cc(C)cc2CO)c(CO)c1,nt,62,i
CCCc1[nH]n(-c2cccc(Cl)c2)c(=O)c1/C=C1\NC(=O)N(Cc2ccc(C)cc2)C1=O,i,i,i
CN(c1ccccc1)S(=O)(=O)c1cccc(NS(=O)(=O)c2cc(Cl)ccc2Cl)c1,nt,i,i
Nc1c2ccccc2nc2ccccc12,nt,72.0,i
CC(O)c1ccc(CNC(=O)c2ccc(C3SCCCS3)cc2)cc1 (centres undefined),nt,i,i
CCOc1ncccc1C(=O)N1CCOC(COCc2ccccc2F)C1 (centres undefined),i,i,i
OC(CN1CCOCC1)CN(CCN1CCOCC1)Cc1c(-c2ccccc2)noc1N1CCOCC1 (centres undefined),i,i,i
Clc1ccc2c(-n3ccnc3)ccnc2c1,nt,56.9,i
CCN1/C(=C\C=C2/SC(=NCc3ccccc3)N(C)C2=O)Sc2ccccc21,i,i,i
SMILES,mcGAS lum,hcGAS lum,NPYLR7 agonist
CC(=O)CSc1sc2c(O)cc(=O)[nH]c2c1C#N,73,i,i
CCCCC(=O)Nc1sc2c(c1-c1nc3ccccc3s1)CCN(C(C)=O)C2,nt,i,i
O=C(c1cccnc1Cl)N1CCOC(COCc2ccccc2F)C1 (centres undefined),i,i,51
CC(=O)Oc1ccccc1C(=O)N1CCC(CCc2ccccc2)CC1,i,i,i
COc1ccc(S(=O)(=O)NCC2CCCN(C(=O)C3CCOCC3)C2)cc1 (centres undefined),i,i,i
CC(NC(=O)c1cc(-c2ccccc2)nn1-c1ccc(F)cc1)c1ccccc1 (centres undefined),i,i,i
O=C(CSc1nc2ccccc2s1)N/N=C\c1ccco1,i,i,i
N#Cc1ccc([N+](=O)[O-])c(O)c1,nt,i,i
CCCCN1CCC(COC(=O)c2cc(Cl)c(N)c3c2OCCO3)CC1,91.4,i,i
COc1ccc(S(=O)(=O)NCC2CCCN(C(=O)CSc3ccccc3)C2)cc1 (centres undefined),i,i,50!
Cc1ccc(NC(=O)Cn2nc3ccc(SC(C)C)nn3c2=O)cc1,i,i,nt
COc1ccc(-n2ccnc2-c2nc(-c3cccs3)oc2C)cn1,nt,i,57.4
CCOC(=O)CSc1ncc(-c2ccccc2)c(-c2ccccc2)n1,nt,i,i
CCN(CC)c1ccc(/C=C2\SC(=S)N(CCS(=O)(=O)O)C2=O)cc1,i,i,137.0
CNC(=O)CSc1cn(CC(=O)N2CCCCCC2)c2ccccc12,i,i,i
c1csc(-c2cnc3ccc(-c4ccncc4)nn23)c1,i,i,i
COc1cc(OC)cc(C(=O)N2CCN(C(C(=O)Nc3ccc(NC(C)=O)cc3)C3CCCC3)CC2)c1 (centres undefined),i,i,60
CC(C)(C)c1cnc(CSc2cnc(NC(=O)C3CCNCC3)s2)o1,i,i,60.1
CC(C)(C)P(=NC(=O)C(F)(F)F)(N1CCCCC1)N1CCCCC1,nt,i,i
CCOCCCn1c(SCc2cc(OC)cc(OC)c2)nc2cc(S(=O)(=O)N3CCCC(C)C3)ccc21 (centres undefined),i,i,i
Cn1c(-c2ccncc2)nn(CN2CCN(c3ccccc3)CC2)c1=S,nt,i,i
CCCCC(CC)CNC(=O)c1ccc(-n2nc(C(=O)OCC)cc2-c2ccc(C)c(C)c2)cc1 (centres undefined),i,i,i
O=C(CCn1c(=O)[nH]c2ccccc2c1=O)NCCc1ccccc1Cl,nt,i,i
CCOC(=O)C1=C(O)/C(=C\c2ccc3c(c2)OCCO3)SC1=Nc1cccc(F)c1,i,i,i
N#CC1C(=N)Oc2cc(N)ccc2C1c1c(Cl)cccc1Cl (centres undefined),i,i,159.6
SMILES,mcGAS lum,hcGAS lum,NPYLR7 agonist
COCCN1CCN(c2nc(C(=O)N3CCOCC3)cs2)C1=O,nt,i,i
NCCc1ccc(O)c(O)c1,i,i,i
CC(C)=CCCC1(C)C=Cc2c(O)c3c(c(CC=C(C)C)c2O1)OC12C(=CCCC1C(C)(C)O[C@@]2(C/C=C(\C)C(=O)O)C(=O)O)C3=O (some centres undefined),57.8,67.6,nt
COc1ccc(-c2noc(-c3c(SC)nn(CC(=O)Nc4ccccc4C)c3N)n2)cc1,i,i,i
CC(=NCC1CCCO1)c1c(C)[nH]n(-c2ccc([N+](=O)[O-])cc2)c1=O (centres undefined),nt,i,i
COc1ccc(-c2cc3ccc4c(c3oc2=O)CN(Cc2cccnc2)CO4)c(OC)c1,i,i,i
COc1ccc(/C=C2\Oc3c4c(cc(C)c3C2=O)OCN(Cc2ccncc2)C4)cc1,i,i,i
COc1ccc(/C=C2\Oc3c(ccc4c3CN(CC3CCCO3)CO4)C2=O)cc1OC (centres undefined),i,i,87.9
NC(=S)N/N=c1\oc2ccccc2cc1-c1nc2ccccc2[nH]1,nt,i,i
NC(=NCCC[C@H](N)C(=O)O)NO,58,i,i
COc1cccc(CN2COc3ccc4c(c3C2)O/C(=C\c2ccncc2)C4=O)c1,i,i,66.4
COc1ccc(/C=C2\Oc3c(ccc4c3CN(C3CCS(=O)(=O)C3)CO4)C2=O)cc1 (centres undefined),i,i,67.7
CCc1cccc2c(C(CC(=O)NCCCN3CCOCC3)c3ccc(OC)c(OC)c3)c[nH]c12 (centres undefined),67.5,i,nt
Cc1nc2ccccc2n1C1CCN(C(=O)C(C)CC(F)(F)F)CC1 (centres undefined),i,i,i
CN=c1scc(-c2ccc(Cl)cc2Cl)n1N=Cc1cc(OC)c(OC)cc1OC,nt,i,i
COc1ccc(C=CC(=O)c2ccc(C)o2)cc1OC,nt,i,i
CCCCN1C(=O)C(=Cc2cccnc2)NC1=S,nt,i,i
Cn1c(C(C#N)=Cc2ccsc2)nc2ccccc21,i,i,i
CSc1nnc2c(n1)OC(c1ccc(OC(=O)c3ccc(Br)cc3)cc1)Nc1ccccc1-2 (centres undefined),i,i,45.6
CNC[C@@H](O)c1ccc(O)c(O)c1,nt,i,54.5
